Source: PubChem BioAssay (Tox21)
Values joined by “and” are separate entries in the source; they are usually repeats but may differ in a detail not shown here. Identical values can stand only once. Inconclusive results are not listed. Where a call stands in place of a potency, no number is given. Some structures have more than one record in an assay (separate samples or runs), and their calls can disagree. Active and inactive are the calls of the source. Unless noted, the call rests on the fitted dose curve; in most records, active means well fitted curve in the direction sought with a large enough effect in the repeat runs; inconclusive means weak or mixed curves; inactive means no such curve, though single readings can be large; an effect the other way counts as inactive or inconclusive.

How the values were obtained:
[1] = qHTS assay to identify aromatase inhibitors - cell viability counter screen (AID 743084);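 further: cells stimulated with testosterone during compound exposure; nearly all actives have a fitted effect of over 55% in size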
[2] = target: Aryl hydrocarbon receptor (Homo sapiens) (UniProt P35869); assay: qHTS assay to identify small molecule that activate the aryl hydrocarbon receptor (AhR) signaling pathway (AID 743085);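 further: HG2L7.5c1 human HepG2 liver cells with stably integrated DRE-driven firefly reporter; series mostly up to about 70 µM; nearly all actives have a fitted effect of over 15% in size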
Chain of Aryl hydrocarbon receptor (Homo sapiens) (P35869 whole entry, looked up): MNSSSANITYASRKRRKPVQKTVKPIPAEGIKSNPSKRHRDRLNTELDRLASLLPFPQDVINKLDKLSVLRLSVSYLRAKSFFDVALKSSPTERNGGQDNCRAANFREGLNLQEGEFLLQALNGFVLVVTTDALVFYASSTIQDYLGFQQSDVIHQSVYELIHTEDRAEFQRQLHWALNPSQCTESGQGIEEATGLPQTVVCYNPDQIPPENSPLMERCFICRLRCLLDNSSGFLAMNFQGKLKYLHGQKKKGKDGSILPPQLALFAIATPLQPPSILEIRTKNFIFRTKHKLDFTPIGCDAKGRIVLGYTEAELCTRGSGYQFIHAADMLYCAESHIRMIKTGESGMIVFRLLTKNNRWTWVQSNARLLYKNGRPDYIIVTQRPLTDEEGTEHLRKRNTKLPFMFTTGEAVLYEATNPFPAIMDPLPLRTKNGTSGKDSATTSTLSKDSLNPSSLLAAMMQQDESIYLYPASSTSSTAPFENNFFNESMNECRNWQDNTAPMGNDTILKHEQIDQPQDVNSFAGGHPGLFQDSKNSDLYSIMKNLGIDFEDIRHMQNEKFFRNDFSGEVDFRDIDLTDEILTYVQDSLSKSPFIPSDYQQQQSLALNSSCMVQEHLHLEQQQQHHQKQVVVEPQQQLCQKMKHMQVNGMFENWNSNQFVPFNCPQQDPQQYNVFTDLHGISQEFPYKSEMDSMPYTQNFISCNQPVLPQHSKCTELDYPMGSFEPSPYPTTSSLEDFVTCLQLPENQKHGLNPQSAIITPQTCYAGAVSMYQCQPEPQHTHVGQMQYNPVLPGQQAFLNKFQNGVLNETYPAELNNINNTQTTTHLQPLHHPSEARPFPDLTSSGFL
Outline: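 Luminescence read-out: ONE-Glo reagent, 30 min at room temperature, in HG2L7.5c1 HepG2 reporter cells treated 24 h at 37C. Viability was measured beforehand by CellTiter-Fluor fluorescence after 30 min at 37C.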

[3] = qHTS assay to identify small molecule that activate the aryl hydrocarbon receptor (AhR) signaling pathway - cell viability counter screen (AID 743086);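 further: HepG2 liver cells carrying the AhR DRE luciferase reporter; series mostly up to about 70 µM; nearly all actives have a fitted effect of over 45% in size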
Outline: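 HepG2-AhR-luc (HG2L7.5c1) cells, 4000/well, were preincubated 5 h at 37C, exposed to compound in qHTS format for 24 hr at 37C, then given CellTiter-Fluor for 30 min; viability was read as fluorescence in the reporter wells.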

[4] = target: Peroxisome proliferator-activated receptor gamma (Homo sapiens) (UniProt P37231); assay: qHTS assay to identify small molecule agonists of the peroxisome proliferator-activated receptor gamma (PPARg) signaling pathway (AID 743094; active means well fitted activation curve with a large enough effect in the signal ratio in the repeat runs, not every such curve was filed as active; the % refers to the signal ratio)
Chain of Peroxisome proliferator-activated receptor gamma (Homo sapiens) (P37231 whole entry, looked up): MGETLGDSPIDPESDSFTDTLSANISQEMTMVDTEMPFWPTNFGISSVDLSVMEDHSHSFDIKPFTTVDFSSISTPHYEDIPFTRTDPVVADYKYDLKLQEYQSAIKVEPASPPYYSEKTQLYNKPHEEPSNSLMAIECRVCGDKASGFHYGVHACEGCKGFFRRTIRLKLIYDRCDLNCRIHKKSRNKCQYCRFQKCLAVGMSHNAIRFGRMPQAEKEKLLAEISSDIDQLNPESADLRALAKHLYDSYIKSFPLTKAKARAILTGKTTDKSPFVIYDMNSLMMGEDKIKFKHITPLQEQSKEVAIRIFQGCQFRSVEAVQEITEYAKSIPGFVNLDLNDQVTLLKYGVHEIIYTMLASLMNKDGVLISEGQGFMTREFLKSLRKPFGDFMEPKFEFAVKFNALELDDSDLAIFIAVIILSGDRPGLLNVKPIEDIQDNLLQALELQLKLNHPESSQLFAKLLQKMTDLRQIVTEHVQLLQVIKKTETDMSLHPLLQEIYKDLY
Outline: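 Cells from the PPARg UAS-bla HEK293H line are plated and incubated 5 h at 37C. Compounds in DMSO are pinned in and left 17 h at 37C. LiveBLAzer B/G substrate is then added for 1 h at room temperature before fluorescence is measured.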

[5] = target: Peroxisome proliferator-activated receptor gamma (Homo sapiens) (UniProt P37231); assay: qHTS assay to identify small molecule antagonists of the peroxisome proliferator-activated receptor gamma (PPARg) signaling pathway (AID 743191; calls by dose curve; further: nearly all actives have a fitted effect of over 30% in size; further: potency means the concentration at half of the fitted maximal effect)
Outline: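 GeneBLAzer PPARg UAS-bla HEK293H cells carrying a UAS-driven beta-lactamase reporter were plated at 3000 cells/well, preincubated 5 h at 37C, then given compound for 17 h at 37C; LiveBLAzer B/G FRET substrate was read after 1 h at room temperature.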

[6] = qHTS assay for small molecule agonists of the antioxidant response element (ARE) signaling pathway (AID 743202; active means well fitted activation curve with a large enough effect in the signal ratio in the repeat runs, not every such curve was filed as active; the % refers to the signal ratio; further: potency means the concentration at half of the fitted maximal effect)
Outline: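 Steps: seed ARE-bla HepG2 cells (2,000/well); incubate 5 h at 37 C; add compounds by pin tool; incubate 16 h at 37 C; add FRET substrate; read fluorescence after 2 h at RT.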

[7] = qHTS assay for small molecule agonists of the antioxidant response element (ARE) signaling pathway - cell viability counter screen (AID 743203; calls by dose curve; further: nearly all actives have a fitted effect of over 55% in size)
Outline: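 Cytotoxicity was tested in parallel with the ARE reporter screen. ARE-bla HepG2 cells were exposed to compounds for 16 hrs, and viability was taken from CellTiter-Glo luminescence.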

[8] = qHTS assay for small molecule activators of the heat shock response signaling pathway - cell viability counter screen (AID 743209); further: nearly all actives have a fitted effect of over 50% in size
Outline: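 Cytotoxicity counter screen run in parallel with the HSE beta-lactamase reporter, using the same wells. HeLa HSE-bla cells received compound for 5 h at 37 C; ATP-based CellTiter-Glo luminescence was measured after 30 min at room temperature.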

[9] = qHTS assay for small molecule activators of the heat shock response signaling pathway (AID 743210; active means well fitted activation curve with a large enough effect in the signal ratio in the repeat runs, with a control signal flat, not every such curve was filed as active; the % refers to the signal ratio;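 further: HeLa cells with beta-lactamase reporter driven by heat shock elements; series mostly up to about 63 µM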)
Outline: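 Activation of heat shock element-controlled beta-lactamase expression is measured in HeLa cells by LiveBLAzer FRET fluorescence, with compound exposure lasting 5 h at 37 C and substrate loading 2.5 h at room temperature.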

[10] = qHTS assay to identify small molecule agonists of the peroxisome proliferator-activated receptor delta (PPARd) signaling pathway - cell viability counter screen (AID 743211); further: nearly all actives have a fitted effect of over 55% in size; further: potency means the concentration at half of the fitted maximal effect
Outline: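 Read-out: CellTiter-Glo luminescence, 30 min RT, measured in the same wells as the beta-lactamase reporter. Cells: GeneBLAzer PPAR delta UAS-bla HEK293H, 3000 cells/well, compound exposure 17 h at 37C.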

[11] = target: Peroxisome proliferator-activated receptor delta (Homo sapiens) (UniProt Q03181); assay: qHTS assay to identify small molecule agonists of the peroxisome proliferator-activated receptor delta (PPARd) signaling pathway (AID 743212; calls by dose curve)
Chain of Peroxisome proliferator-activated receptor delta (Homo sapiens) (Q03181 whole entry, looked up): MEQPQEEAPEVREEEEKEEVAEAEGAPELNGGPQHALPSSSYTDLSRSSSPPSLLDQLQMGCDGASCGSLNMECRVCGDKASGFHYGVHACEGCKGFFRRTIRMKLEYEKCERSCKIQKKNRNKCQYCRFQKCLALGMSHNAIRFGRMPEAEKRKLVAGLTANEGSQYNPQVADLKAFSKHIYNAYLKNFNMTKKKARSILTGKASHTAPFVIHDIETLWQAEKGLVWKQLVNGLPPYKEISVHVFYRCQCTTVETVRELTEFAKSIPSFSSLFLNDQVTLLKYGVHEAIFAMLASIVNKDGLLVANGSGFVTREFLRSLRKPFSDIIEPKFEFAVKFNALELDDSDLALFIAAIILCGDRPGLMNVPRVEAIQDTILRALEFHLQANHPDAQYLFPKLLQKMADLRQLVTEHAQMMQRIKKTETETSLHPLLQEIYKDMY
Outline: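 Cells expressing a UAS-driven beta-lactamase reporter (PPARd-bla HEK293H) were given test compounds after a 5 h settle and kept at 37 C. Reporter activity was then measured as FRET fluorescence using LiveBLAzer B/G substrate.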

[12] = qHTS assay to identify small molecule antagonists of the peroxisome proliferator-activated receptor delta (PPARd) signaling pathway - cell viability counter screen (AID 743213); further: nearly all actives have a fitted effect of over 50% in size
Outline: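 Cytotoxicity counter screen: CellTiter-Glo luminescence read 30 min after addition, in the same wells as the reporter assay. There, PPARd UAS-bla HEK293H cells (3000/well) were treated 17 h at 37 C with compound and 300 nM L165041.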

[13] = target: Peroxisome proliferator-activated receptor delta (Homo sapiens) (UniProt Q03181); assay: qHTS assay to identify small molecule antagonists of the peroxisome proliferator-activated receptor delta (PPARd) signaling pathway (AID 743215; active means well fitted inhibition curve with a large enough effect in the signal ratio in the repeat runs, not every such curve was filed as active; the % refers to the signal ratio;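 further: cells stimulated with agonist L165041 at 300 nM final during compound exposure; series mostly up to about 62 µM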)
Outline: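 Cells: HEK293H with a UAS-driven beta-lactamase reporter responsive to PPARd. Compounds were co-added with L165041 (300 nM, final) and incubated 17 h at 37 C before a 2 h room-temperature FRET substrate step and fluorescence reading.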

[14] = target: Bile acid receptor (Homo sapiens) (UniProt Q96RI1); assay: qHTS assay to identify small molecule antagonists of the farnesoid-X-receptor (FXR) signaling pathway (AID 743217; active means well fitted inhibition curve with a large enough effect in the signal ratio in the repeat runs, not every such curve was filed as active; the % refers to the signal ratio)
Chain of Bile acid receptor (Homo sapiens) (Q96RI1 whole entry, looked up): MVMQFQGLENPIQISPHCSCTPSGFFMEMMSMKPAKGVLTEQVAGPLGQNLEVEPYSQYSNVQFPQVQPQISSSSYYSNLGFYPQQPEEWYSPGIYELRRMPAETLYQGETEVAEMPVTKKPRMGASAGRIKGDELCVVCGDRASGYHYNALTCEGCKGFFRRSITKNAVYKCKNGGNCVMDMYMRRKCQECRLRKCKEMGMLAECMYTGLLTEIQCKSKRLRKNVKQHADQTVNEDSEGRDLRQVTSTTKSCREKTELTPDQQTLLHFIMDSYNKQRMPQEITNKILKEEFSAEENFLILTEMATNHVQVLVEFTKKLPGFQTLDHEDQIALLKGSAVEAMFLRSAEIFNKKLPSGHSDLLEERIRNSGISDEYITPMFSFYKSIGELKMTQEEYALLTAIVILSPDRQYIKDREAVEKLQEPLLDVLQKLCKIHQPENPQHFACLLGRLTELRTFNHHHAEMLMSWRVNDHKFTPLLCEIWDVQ
Outline: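 Cells carrying a UAS-driven beta-lactamase reporter (GeneBLAzer FXR-UAS-bla HEK 293T) were plated and rested 5 h at 37 °C. Compounds in DMSO were added alongside chenodeoxycholic acid agonist at 50 uM final and left 16 h at 37 °C before FRET substrate readout.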

[15] = target: Bile acid receptor (Homo sapiens) (UniProt Q96RI1); assay: qHTS assay to identify small molecule agonists of the farnesoid-X-receptor (FXR) signaling pathway (AID 743220; active means well fitted activation curve with a large enough effect in the signal ratio in the repeat runs, not every such curve was filed as active; the % refers to the signal ratio)
Outline: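 FXR-UAS-bla HEK 293T cells carrying a UAS-driven beta-lactamase reporter were plated for 5 h at 37C/5% CO2, then exposed to DMSO-dissolved Tox21 10K compounds for 16 h at 37C. A LiveBLAzer B/G FRET substrate was loaded for 2 h at room temperature before fluorescence reading.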

[16] = qHTS assay to identify small molecule antagonists of the farnesoid-X-receptor (FXR) signaling pathway - cell viability counter screen (AID 743221; active means well fitted cell-killing curve with a large enough effect in the repeat runs, not every such curve was filed as active; further: nearly all actives have a fitted effect of over 50% in size)
Outline: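 HEK 293T FXR-bla cells, 5 h pre-incubation; compound + CDCA 50 uM final, 16 h, 37 C; beta-lactamase FRET read first, then CellTiter-Glo luminescence, 30 min RT.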

[17] = target: Vitamin D3 receptor (Homo sapiens) (UniProt P11473); assay: qHTS assay to identify small molecule agonists of the vitamin D receptor (VDR) signaling pathway (AID 743222; calls by dose curve)
Chain of Vitamin D3 receptor (Homo sapiens) (P11473 whole entry, looked up): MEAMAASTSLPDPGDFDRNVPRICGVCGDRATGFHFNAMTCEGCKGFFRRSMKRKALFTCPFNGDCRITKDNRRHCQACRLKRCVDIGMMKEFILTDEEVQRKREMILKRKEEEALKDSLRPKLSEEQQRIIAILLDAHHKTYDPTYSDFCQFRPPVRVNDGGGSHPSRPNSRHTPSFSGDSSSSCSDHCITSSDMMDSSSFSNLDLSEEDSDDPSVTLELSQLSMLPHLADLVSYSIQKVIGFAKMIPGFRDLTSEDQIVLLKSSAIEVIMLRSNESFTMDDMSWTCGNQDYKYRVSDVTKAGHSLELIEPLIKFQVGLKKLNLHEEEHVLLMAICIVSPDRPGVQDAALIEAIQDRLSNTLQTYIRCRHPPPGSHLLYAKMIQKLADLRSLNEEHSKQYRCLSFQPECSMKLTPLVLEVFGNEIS
Outline: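 Cells carrying a VDR-driven beta-lactamase reporter are seeded at 2,000 per well and rested 4 h. Compounds in DMSO are added for 16 h at 37C, and FRET substrate fluorescence is measured after 2 h at room temperature.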

[18] = target: Vitamin D3 receptor (Homo sapiens) (UniProt P11473); assay: qHTS assay to identify small molecule antagonists of the vitamin D receptor (VDR) signaling pathway (AID 743223; active means well fitted inhibition curve with a large enough effect in the signal ratio in the repeat runs, not every such curve was filed as active; the % refers to the signal ratio)
Outline: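 Beta-lactamase reporter read-out: FRET substrate fluorescence after 2 h at room temperature, following 16 h exposure of VDR-bla cells to test compound plus 3 nM (final) 1alpha,25-dihydroxyvitamin D3 agonist at 37C.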

[19] = qHTS assay to identify small molecule antagonists of the peroxisome proliferator-activated receptor gamma (PPARg) signaling pathway - cell viability counter screen (AID 743194); settings: Potency: co-treated with 50 nM rosiglitazone unless noted; further: nearly all actives have a fitted effect of over 55% in size
Outline: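 PPARg-UAS-bla HEK293H cells were plated, rested 5 h at 37 C, then treated with compounds plus rosiglitazone (50 nM final) for 17 h at 37 C; viability was then read by CellTiter-Glo luminescence after 30 min at room temperature.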

[20] = qHTS assay to identify small molecule agonists of the farnesoid-X-receptor (FXR) signaling pathway - cell viability counter screen (AID 743218); further: nearly all actives have a fitted effect of over 45% in size
Outline: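 Cells were seeded, left 5 h at 37 C and 5% CO2, then dosed with compound in DMSO for 16 h. After the beta-lactamase FRET read, CellTiter-Glo was added and luminescence measured 30 min later.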

| Structure (SMILES) | Potency [1] | Potency [2] | Potency [3] | Potency [4] | Potency [5] | Potency [6] | Potency [7] | Potency [8] | Potency [9] | Potency [10] | Potency [11] | Potency [12] | Potency [13] | Potency [14] | outcome [15] | Potency [16] | outcome [17] | outcome [18] | Potency [19] | Potency [20] |
| --- | --- | --- | --- | --- | --- | --- | --- | --- | --- | --- | --- | --- | --- | --- | --- | --- | --- | --- | --- | --- |
| c1nc[nH]n1 | inactive | inactive | inactive | inactive | inactive | inactive | inactive | inactive | inactive | inactive | inactive | inactive | inactive | inactive | inactive | inactive | inactive | inactive | – | – |
| Clc1nc(Cl)nc(Cl)n1 | inactive | inactive | inactive | inactive | inactive | inactive | inactive | inactive | inactive | inactive | inactive | inactive | inactive | – | – | inactive | inactive | inactive | inactive | inactive |
| CCN(N=O)C(N)=O | inactive | inactive | inactive | inactive | inactive | inactive | – | inactive | inactive | inactive | inactive | – | inactive | inactive | inactive | inactive | inactive | inactive | inactive | – |
| CCN(CC)C(=O)SCc1ccc(Cl)cc1 | inactive | inactive | inactive | inactive | inactive | inactive | inactive | inactive | inactive | inactive | – | – | – | inactive | inactive | inactive | inactive | inactive | inactive | – |
| Oc1cc(Cl)c(Cl)cc1Cl | inactive | inactive | inactive | inactive | inactive | – | inactive | inactive | inactive | inactive | – | – | – | – | – | inactive | – | – | inactive | inactive |
| NC(=S)Nc1ccccc1 | inactive | inactive | inactive | inactive | inactive | inactive | inactive | inactive | inactive | inactive | inactive | inactive | inactive | inactive | inactive | inactive | inactive | inactive | inactive | – |
| O=P(O)(O)CCCl | inactive | inactive | inactive | inactive | inactive | inactive | inactive | inactive | inactive | inactive | inactive | inactive | inactive | inactive | inactive | inactive | inactive | inactive | – | inactive |
| CCC(C)(C)c1ccc(O)cc1 | inactive | inactive | inactive | inactive | inactive | inactive | – | inactive | inactive | 49.5 µM (active) and inactive | – | inactive | – | inactive | inactive | inactive | inactive | inactive | inactive | inactive |
| Oc1ccc(-c2ccccc2)cc1 | inactive | inactive | inactive | inactive | 30.5 µM (active) | 53.8 µM (active) and 21.7 µM (active) | inactive | inactive | – | inactive | inactive | inactive | inactive | inactive | inactive | inactive | inactive | inactive | inactive | – |
| CCN(CC)N=O | inactive | inactive | inactive | inactive | inactive | inactive | inactive | inactive | inactive | inactive | inactive | inactive | inactive | inactive | inactive | inactive | inactive | inactive | inactive | – |
| C=C(C)C(=O)OCC1CO1 (centres undefined) | inactive | inactive | inactive | inactive | inactive | inactive | – | inactive | inactive | inactive | inactive | – | inactive | inactive | inactive | inactive | inactive | inactive | inactive | inactive |
| Nc1cccnc1 | inactive | inactive | inactive | inactive | inactive | inactive | inactive | inactive | inactive | inactive | inactive | inactive | inactive | inactive | inactive | inactive | inactive | – | – | inactive |
| C[C@]12CCC(=O)C(O)=C1CC[C@@H]1[C@@H]2CC[C@]2(C)C(=O)CC[C@@H]12 | inactive | inactive | inactive | inactive | inactive | – | – | inactive | inactive | inactive | – | – | – | – | – | inactive | inactive | inactive | inactive | – |
| NCc1cccnc1 | inactive | inactive | inactive | inactive | inactive | inactive | inactive | inactive | inactive | inactive | inactive | inactive | inactive | inactive | inactive | inactive | inactive | inactive | – | inactive |
| Cc1cc(Cl)ccc1OCCCC(=O)O | inactive | inactive | inactive | inactive | inactive | inactive | – | inactive | inactive | inactive | inactive | inactive | inactive | inactive | inactive | inactive | inactive | inactive | inactive | inactive |
